# Screening data (PubChem)
# D1 ag – human D1 receptor agonism; P21728; HEK293 T-REx D1 cells, calcium flux, agonist mode; activation, % at 2 µM; 360,000 compounds, 1% hits; AID 504660
# Target sequence (P21728 whole entry, looked up): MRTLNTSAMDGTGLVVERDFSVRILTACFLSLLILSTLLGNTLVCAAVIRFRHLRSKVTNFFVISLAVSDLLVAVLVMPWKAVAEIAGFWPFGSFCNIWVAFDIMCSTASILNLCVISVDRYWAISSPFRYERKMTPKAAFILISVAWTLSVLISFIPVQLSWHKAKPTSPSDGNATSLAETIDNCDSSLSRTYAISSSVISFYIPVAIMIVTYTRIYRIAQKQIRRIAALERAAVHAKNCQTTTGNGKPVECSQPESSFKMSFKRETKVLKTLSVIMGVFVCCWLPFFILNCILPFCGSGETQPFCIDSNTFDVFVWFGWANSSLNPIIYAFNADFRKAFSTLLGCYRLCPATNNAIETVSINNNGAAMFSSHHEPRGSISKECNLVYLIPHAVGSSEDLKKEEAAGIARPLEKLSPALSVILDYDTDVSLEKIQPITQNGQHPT
#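 Agonism was scored from calcium flux recorded over 180 s (1 read/s) after pintool compound addition, following a 10-cycle baseline. Cells were inducible force-coupled HEK293 TREx D1, plated overnight at 30 C and loaded with no-wash calcium dye.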
# D1 potentiator – enhances dopamine response at the human D1 receptor; P21728; HEK293 TREx D1 cells, calcium flux, dopamine EC20 potentiation; potentiation, % at 10 µM; 360,000 compounds, 0.036% hits; in the data active means potentiation above about 30%
# D1 antag – human D1 dopamine receptor antagonism; HEK293 TREx D1 cells, calcium flux, dopamine EC80; hits give low values; activity change, negative = inhibition, % at 10 µM; AID 504652; 360,000 compounds, 3.2% hits; in the data active means activity change below about -30%
#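 After overnight tetracycline induction at 30 C, force-coupled D1 HEK293 cells took up a no-wash calcium dye at room temperature. Compounds were added and monitored 180 s, and the response to EC80 dopamine was then recorded.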
# TRHR enhancer – allosteric enhancers of human TRH receptor | AID 493056 | enhancement, % at 2 µM | TRHR cells, fluo-8 calcium fluorescence, EC20 TRH enhancement | P34981 | 360,000 compounds, 0.66% hits; in the data active means enhancement above about 30%
#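 Enhancer read-out: after compound pinning and an initial kinetic agonist-mode read, an EC20 of TRH (10 nM final) was injected and fluo-8 calcium signal (Ex 480/Em 530) followed at 1 s/cycle for 100 cycles in TRHR-expressing cells.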
# TRHR ag – activates the human TRH receptor; P34981; TRHR cells, calcium flux fluo-8, FDSS agonist mode; activation, % at 2 µM; 360,000 compounds, 0.18% hits; AID 493084
#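 TRHR-expressing cells loaded with fluo-8 calcium dye; 23 nL library compound pin-transferred, kinetic FDSS fluorescence (Ex 480/Em 530) recorded about 180 s for agonist-induced calcium release, before a 10 nM TRH EC20 addition for potentiator mode.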
# Hits are given with their value; . = inactive. Compounds with a hit are over-represented: about 4.7% of the library has one in this group of screens. Unless noted, no stated cut-off is given here; in the data, active means activation above about 30%; inactive means the rest.
SMILES,D1 ag,D1 potentiator,D1 antag,TRHR enhancer,TRHR ag
Cc1ccc(NC(=O)Cn2cc(S(=O)(=O)N3CCCC3)c(S(=O)(=O)N3CCCC3)c2)cc1F,.,.,.,32,.
Cc1cccc(Cn2c(SCc3ccc(C(=O)NCCc4ccccc4)cc3)nc3ccncc32)c1,.,.,.,.,.
O=C(NCc1ccccn1)c1ccc2c(=O)n(CCc3ccccc3)c(=O)[nH]c2c1,.,.,-53.6,.,.
COc1cc(CNCCc2ccc(S(N)(=O)=O)cc2)ccc1OCc1ccc(Cl)cc1,.,.,.,.,.
NS(=O)(=O)c1ccc(CCNC(=O)CCCNC(=O)c2ccc(Cl)cc2)cc1,.,.,-33,.,.
CCOc1cc(CNCCc2ccc(S(N)(=O)=O)cc2)ccc1OCc1ccc(Cl)cc1,79,.,-56,.,.
O=C(CSc1nc2ccccc2o1)Nc1nc(-c2ccccc2)c(-c2ccccc2)s1,.,.,-90.2,.,.
Cc1cc(Br)ccc1NC(=O)CCS(=O)(=O)c1cccc2nsnc12,.,.,.,.,.
COC(=O)C(CC(C)C)Oc1ccc2c(C)cc(=O)oc2c1 (stereo not given),.,.,.,36,.
Cc1cc(C)c(Cn2c3ccccc3c3cnn(CC(=O)N4CCCCC4)c(=O)c32)c(C)c1,.,.,.,.,.
CCOc1ccccc1NC(=O)c1sc2nc3c(cc2c1N)CN(Cc1ccccc1)CC3,55,.,.,.,.
O=C(C1CC(=O)N(C2CCCC2)C1)N1CCC(Cc2ccccc2)CC1 (stereo not given),.,.,-38,.,.
CCc1ccc(NC(=S)NC2CC3CCCC(C2)N3Cc2cccs2)cc1 (stereo not given),.,.,-81,.,.
CC(C)NC(=O)c1sc2nc3c(c(-c4cccs4)c2c1N)CN(C)CC3,.,.,.,.,.
Cc1ccc(CN2C(=O)CSC2c2ccc(F)cc2)cc1 (stereo not given),.,.,-39.1,.,.
CC(=O)NCC(=O)OCc1ccc([N+](=O)[O-])cc1,.,.,.,.,.
CN(CC(=O)Nc1cccc(F)c1)C(=O)c1ccccc1OCC(=O)Nc1cccc(C(F)(F)F)c1,.,.,.,.,.
CC1(C)Cc2c(cnn2-c2ccc(F)cc2)C(NC(=O)CCN2CCCCO2)C1 (stereo not given),.,.,.,37,.
COc1ccc(NC(=O)COc2ccc(Br)cc2)c(OC)c1,.,.,.,.,.
CCCc1nc2ccccc2c(C(=O)OCC(=O)Nc2cccc(S(=O)(=O)N3CCOCC3)c2)c1CC,.,.,-33.6,.,.
O=C(c1ccc2c(c1)N(Cc1ccc(F)cc1)C(=O)c1ccccc1S2(=O)=O)N1CCCCC1,.,.,.,.,.
Cc1oc2ccc(O)c(CN3CCN(Cc4ccccc4)CC3)c2c1C(=O)Nc1ccccc1,.,.,.,.,.
O=c1c2nncn2ccn1-c1ccc(F)c(F)c1,.,.,.,.,.
COc1ccc(CNC(=O)COc2cc3c(c4oc(=O)cc(C)c24)CCC(C)(C)O3)cc1OC,.,.,-31,.,.
COc1ccc(NS(=O)(=O)c2ccc3[nH]c(=O)[nH]c3c2)cc1OC,.,.,.,31.6,.
SMILES,D1 ag,D1 potentiator,D1 antag,TRHR enhancer,TRHR ag
c1ccc(CN2CCC3(CCCc4ccccc43)CC2)cc1,.,.,-49,.,.
O=C(NCc1n[nH]c(=S)n1Cc1ccccc1)c1ccccc1,.,.,.,.,.
COc1ccc(NC(=O)Nc2ccccc2SC)cc1OC,.,.,.,.,.
Cc1c(C(C)C)c(=O)n(-c2ccc(S(=O)(=O)NCc3ccccc3)cc2)n1C,.,.,.,.,.
N[C@H](CSCc1ccccc1)C(=O)Nc1ccc([N+](=O)[O-])cc1,.,.,-33,.,.
CC(C)c1ccc(NC(=O)C2CCCN2S(=O)(=O)c2ccccc2F)cc1 (stereo not given),.,.,-34,.,.
